# Experimental data from paper PMC7862700, “An all-to-all approach to the identification of sequence-specific readers for epigenetic DNA modifications on cytosine”.
# Key:
# Assay in all cases: DAPPL (digital affinity profiling via proximity ligation, sequencing); 10 mM Tris-HCl pH 7.5, 50 mM NaCl, 1 mM DTT, 4% glycerol, room temperature, 30 min; GST-TFs on glutathione beads, 16-mer random dsDNA library, 0.1% formaldehyde crosslink after washing; high values mean tight binding
# Settings in all cases: protein: recombinant; tags: N-terminal GST; dsDNA, one strand shown
# [1] = biological target: T1, FLI1 (Homo sapiens, UniProt Q01543 1-452)
# T1 sequence: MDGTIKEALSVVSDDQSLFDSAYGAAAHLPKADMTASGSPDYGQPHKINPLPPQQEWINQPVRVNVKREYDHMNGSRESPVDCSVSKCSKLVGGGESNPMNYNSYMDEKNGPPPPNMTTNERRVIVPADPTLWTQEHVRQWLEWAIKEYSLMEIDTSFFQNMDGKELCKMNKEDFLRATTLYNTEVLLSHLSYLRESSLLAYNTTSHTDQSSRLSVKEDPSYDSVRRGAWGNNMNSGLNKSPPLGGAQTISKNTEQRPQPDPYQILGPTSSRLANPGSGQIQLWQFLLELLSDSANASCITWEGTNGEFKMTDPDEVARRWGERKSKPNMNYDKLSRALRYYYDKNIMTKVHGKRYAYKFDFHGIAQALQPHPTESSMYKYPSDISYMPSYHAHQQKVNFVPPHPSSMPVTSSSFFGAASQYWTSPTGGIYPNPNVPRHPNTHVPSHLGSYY
# In short: (§1)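 Beads coated with glutathione captured GST-fused human transcription factors that had been expressed in yeast, and the factors were then given DNA barcodes and pooled with a tag-only sample. The pools were incubated with 200 nmole of a random double-stranded 16-mer DNA library in Tris/NaCl/DTT/glycerol buffer for 30 min at room temperature, washed, crosslinked with 0.1% formaldehyde and proximity-ligated with BsaI/T4 ligase at 37 °C for 1 h. PCR amplification and Illumina NextSeq500 sequencing came last. Binding signal is each hexamer's read frequency for a factor divided by its frequency for the tag-only sample.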
# [2] = biological target: T2, ELK1 (Homo sapiens, UniProt P19419 1-428)
# T2 sequence: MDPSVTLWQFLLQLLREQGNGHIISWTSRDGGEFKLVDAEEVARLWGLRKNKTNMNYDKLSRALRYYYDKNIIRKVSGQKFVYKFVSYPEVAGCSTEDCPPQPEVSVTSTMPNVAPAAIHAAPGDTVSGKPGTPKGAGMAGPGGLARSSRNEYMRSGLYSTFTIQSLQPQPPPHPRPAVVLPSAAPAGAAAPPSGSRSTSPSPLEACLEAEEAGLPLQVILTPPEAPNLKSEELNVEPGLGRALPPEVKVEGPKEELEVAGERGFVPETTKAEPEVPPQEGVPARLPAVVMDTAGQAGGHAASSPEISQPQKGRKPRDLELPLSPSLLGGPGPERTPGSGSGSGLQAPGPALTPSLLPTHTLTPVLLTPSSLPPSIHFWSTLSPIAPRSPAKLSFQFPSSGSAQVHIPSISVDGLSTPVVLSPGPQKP
# In short: as §1
# [3] = biological target: T3, GABPA (Homo sapiens, UniProt Q06546 1-454)
# T3 sequence: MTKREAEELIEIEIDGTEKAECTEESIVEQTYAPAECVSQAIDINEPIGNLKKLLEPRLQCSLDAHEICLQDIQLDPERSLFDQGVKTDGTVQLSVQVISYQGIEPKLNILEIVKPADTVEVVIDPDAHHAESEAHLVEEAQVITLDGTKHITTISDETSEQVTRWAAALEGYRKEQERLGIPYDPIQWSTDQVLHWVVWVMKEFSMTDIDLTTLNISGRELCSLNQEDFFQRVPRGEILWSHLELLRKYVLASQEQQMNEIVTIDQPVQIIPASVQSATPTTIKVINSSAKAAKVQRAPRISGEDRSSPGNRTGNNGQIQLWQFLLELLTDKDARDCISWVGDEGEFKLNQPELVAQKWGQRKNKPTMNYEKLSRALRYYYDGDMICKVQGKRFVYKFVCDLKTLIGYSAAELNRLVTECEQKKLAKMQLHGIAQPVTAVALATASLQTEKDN
# In short: as §1
# [4] = biological target: T4, ERG (Homo sapiens, UniProt P11308 1-479)
# T4 sequence: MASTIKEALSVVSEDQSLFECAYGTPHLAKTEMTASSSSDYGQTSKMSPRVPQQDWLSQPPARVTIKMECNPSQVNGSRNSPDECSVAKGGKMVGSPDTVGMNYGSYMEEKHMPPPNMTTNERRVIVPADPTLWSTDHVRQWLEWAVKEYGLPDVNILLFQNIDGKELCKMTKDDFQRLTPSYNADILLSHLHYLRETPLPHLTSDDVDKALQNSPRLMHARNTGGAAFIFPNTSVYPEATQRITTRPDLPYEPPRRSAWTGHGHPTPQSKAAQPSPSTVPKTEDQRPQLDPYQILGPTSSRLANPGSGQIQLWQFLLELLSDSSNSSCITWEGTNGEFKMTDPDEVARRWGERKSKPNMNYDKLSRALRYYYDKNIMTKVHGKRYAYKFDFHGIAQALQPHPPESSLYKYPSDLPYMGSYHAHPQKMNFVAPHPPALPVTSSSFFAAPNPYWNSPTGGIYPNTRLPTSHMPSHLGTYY
# In short: as §1
# [5] = biological target: ELF1 (Homo sapiens, UniProt P32519 1-619)
# ELF1, sequence (P32519 whole entry): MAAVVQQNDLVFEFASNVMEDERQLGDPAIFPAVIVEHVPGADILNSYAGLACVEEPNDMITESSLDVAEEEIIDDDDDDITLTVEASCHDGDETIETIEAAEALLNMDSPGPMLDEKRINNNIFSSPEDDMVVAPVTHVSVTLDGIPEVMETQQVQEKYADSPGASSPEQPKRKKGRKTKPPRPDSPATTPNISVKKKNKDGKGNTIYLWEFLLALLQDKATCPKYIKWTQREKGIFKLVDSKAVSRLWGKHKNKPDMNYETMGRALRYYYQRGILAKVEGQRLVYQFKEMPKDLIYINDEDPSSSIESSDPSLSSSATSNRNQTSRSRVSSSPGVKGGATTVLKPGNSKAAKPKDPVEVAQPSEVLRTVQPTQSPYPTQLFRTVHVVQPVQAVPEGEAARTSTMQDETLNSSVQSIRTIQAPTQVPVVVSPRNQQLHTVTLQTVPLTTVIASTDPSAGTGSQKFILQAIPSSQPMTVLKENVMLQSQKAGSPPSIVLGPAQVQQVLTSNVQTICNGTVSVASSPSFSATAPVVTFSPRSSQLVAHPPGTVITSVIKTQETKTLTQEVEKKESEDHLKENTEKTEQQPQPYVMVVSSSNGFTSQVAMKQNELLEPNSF
# In short: as §1
# [6] = biological target: T5, EHF (Homo sapiens, UniProt Q9NZC4 1-300)
# T5 sequence: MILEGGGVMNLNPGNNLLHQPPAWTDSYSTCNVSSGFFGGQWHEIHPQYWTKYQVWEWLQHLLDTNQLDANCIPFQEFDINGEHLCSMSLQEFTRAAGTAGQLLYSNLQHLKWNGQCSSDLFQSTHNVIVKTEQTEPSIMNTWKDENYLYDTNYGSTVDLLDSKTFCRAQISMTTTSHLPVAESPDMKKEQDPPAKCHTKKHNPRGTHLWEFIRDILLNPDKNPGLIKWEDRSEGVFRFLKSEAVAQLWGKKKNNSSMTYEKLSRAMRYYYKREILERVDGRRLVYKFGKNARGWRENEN
# In short: as §1
# [7] = biological target: SPI1 (Homo sapiens, UniProt P17947 1-270)
# In short: as §1
# [8] = biological target: SPIB (Homo sapiens, UniProt Q01892 1-262)
# SPIB, sequence (Q01892 whole entry): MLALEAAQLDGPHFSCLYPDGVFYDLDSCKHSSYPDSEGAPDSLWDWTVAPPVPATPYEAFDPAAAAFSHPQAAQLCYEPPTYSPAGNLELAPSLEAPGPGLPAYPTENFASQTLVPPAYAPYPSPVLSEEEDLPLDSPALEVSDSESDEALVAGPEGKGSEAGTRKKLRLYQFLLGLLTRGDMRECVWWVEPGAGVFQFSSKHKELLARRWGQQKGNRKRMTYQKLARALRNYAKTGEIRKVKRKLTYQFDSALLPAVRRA
# In short: as §1
# [9] = biological target: T6, ELK3 (Homo sapiens, UniProt P41970 1-407)
# T6 sequence: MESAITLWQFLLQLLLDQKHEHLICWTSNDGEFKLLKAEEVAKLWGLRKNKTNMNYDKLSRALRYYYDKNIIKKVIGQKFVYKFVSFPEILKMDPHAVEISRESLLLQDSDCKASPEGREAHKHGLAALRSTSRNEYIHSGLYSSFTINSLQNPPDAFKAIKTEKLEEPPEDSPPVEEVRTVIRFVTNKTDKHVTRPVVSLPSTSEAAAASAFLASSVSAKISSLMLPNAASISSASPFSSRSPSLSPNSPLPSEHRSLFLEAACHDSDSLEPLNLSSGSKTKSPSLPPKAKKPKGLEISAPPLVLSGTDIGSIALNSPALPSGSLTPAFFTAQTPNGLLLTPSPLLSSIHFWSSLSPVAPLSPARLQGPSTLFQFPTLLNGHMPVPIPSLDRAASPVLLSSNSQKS
# In short: as §1
# [10] = biological target: T7, FEV (Homo sapiens, UniProt Q99581 1-238)
# T7 sequence: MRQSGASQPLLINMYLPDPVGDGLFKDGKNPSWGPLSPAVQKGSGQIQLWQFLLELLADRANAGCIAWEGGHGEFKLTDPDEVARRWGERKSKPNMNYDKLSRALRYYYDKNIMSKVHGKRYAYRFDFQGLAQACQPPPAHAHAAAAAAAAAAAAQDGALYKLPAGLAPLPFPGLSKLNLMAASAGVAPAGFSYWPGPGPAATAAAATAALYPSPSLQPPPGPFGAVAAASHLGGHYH
# In short: as §1
# [11] = biological target: ETV5 (Homo sapiens, UniProt P41161 1-510)
# ETV5, sequence (P41161 whole entry): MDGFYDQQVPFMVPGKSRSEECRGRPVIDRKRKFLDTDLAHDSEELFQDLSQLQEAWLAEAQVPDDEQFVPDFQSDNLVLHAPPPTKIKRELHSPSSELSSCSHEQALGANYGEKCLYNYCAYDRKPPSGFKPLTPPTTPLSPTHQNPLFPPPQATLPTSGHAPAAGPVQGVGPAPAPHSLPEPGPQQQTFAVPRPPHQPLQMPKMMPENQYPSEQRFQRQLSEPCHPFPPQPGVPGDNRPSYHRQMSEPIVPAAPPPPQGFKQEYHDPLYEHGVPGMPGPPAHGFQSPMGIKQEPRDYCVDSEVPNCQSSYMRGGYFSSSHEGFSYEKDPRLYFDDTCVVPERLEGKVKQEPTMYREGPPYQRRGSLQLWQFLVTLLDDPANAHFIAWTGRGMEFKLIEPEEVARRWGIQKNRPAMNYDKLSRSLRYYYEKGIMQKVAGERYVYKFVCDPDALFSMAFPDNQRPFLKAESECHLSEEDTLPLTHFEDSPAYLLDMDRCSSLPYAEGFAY
# In short: as §1
# [12] = biological target: T8, SPIC (Homo sapiens, UniProt Q8N5J4 1-248)
# T8 sequence: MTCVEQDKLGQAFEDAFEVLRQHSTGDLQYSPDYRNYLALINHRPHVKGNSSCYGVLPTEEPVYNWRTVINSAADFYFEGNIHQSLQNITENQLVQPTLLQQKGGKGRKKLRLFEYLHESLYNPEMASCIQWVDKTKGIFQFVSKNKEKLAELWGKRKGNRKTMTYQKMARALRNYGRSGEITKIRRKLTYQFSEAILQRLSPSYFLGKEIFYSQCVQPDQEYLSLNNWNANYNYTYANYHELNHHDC
# In short: as §1
# [13] = biological target: ELF4 (Homo sapiens, UniProt Q99607 1-663)
# ELF4, sequence (Q99607 whole entry): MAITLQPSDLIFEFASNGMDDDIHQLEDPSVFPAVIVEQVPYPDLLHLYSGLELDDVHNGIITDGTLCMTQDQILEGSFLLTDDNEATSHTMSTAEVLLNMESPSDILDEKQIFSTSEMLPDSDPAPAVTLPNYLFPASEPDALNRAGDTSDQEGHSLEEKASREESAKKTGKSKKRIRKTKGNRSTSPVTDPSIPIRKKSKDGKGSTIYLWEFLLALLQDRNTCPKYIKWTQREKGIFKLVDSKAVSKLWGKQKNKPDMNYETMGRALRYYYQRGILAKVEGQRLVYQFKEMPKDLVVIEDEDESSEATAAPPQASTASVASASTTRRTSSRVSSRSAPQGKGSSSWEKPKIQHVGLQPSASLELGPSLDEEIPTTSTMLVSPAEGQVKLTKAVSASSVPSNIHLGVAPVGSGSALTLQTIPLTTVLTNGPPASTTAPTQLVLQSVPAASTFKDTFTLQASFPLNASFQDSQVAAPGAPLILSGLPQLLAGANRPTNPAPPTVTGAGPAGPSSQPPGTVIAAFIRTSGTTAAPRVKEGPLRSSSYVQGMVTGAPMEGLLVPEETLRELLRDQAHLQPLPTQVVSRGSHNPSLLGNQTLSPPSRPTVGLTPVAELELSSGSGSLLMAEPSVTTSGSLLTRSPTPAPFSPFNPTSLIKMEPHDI
# In short: as §1
# [14] = biological target: T9, ELK4 (Homo sapiens, UniProt P28324-2 1-405)
# T9 sequence: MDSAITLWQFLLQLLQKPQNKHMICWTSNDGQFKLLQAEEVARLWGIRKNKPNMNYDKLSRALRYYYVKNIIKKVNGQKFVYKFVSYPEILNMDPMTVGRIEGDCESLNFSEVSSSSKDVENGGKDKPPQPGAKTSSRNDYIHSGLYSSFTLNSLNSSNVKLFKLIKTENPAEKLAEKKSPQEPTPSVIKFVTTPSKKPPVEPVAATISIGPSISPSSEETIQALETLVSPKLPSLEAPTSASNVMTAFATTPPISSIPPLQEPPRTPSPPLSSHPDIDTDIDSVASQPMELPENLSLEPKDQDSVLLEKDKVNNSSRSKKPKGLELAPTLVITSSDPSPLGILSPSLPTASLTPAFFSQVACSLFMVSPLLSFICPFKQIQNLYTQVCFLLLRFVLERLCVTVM
# In short: as §1
# [15] = biological target: T10, ETV2 (Homo sapiens, UniProt O00321 1-342)
# T10 sequence: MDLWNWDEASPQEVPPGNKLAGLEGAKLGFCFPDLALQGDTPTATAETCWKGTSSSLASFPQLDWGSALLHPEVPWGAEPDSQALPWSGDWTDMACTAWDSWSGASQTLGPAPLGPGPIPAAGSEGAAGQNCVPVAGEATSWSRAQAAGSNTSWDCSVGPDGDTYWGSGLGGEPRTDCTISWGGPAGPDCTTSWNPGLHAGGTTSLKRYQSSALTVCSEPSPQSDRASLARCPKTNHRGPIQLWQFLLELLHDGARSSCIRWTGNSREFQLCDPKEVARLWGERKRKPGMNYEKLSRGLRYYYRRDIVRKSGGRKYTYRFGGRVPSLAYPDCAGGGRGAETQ
# In short: as §1
# [16] = biological target: T11, ELF3 (Homo sapiens, UniProt P78545 1-371)
# T11 sequence: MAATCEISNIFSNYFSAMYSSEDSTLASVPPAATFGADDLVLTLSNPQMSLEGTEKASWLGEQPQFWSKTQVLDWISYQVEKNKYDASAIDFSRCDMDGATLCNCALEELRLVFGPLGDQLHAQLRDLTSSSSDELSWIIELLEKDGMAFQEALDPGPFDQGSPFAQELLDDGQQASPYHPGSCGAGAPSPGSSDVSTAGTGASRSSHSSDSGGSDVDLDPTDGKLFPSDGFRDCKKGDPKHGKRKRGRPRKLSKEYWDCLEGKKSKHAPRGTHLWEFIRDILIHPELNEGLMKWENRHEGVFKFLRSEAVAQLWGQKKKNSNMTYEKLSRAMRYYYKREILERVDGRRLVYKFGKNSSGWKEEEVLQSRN
# In short: as §1
# [17] = biological target: ETV1 (Homo sapiens, UniProt P50549 1-477)
# ETV1, sequence (P50549 whole entry): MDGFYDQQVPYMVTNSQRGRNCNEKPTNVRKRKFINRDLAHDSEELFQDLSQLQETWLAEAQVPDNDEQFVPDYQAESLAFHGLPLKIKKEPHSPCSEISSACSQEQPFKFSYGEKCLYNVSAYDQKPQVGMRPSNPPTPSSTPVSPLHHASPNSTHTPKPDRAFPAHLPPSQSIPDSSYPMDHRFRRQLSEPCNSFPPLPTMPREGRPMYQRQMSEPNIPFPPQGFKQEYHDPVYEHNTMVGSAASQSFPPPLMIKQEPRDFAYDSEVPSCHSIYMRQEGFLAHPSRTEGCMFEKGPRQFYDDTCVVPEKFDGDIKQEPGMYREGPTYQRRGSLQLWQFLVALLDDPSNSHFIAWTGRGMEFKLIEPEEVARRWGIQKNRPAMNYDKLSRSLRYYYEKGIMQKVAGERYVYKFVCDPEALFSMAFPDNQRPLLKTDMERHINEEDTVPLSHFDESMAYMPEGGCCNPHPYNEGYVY
# In short: as §1
sequence,measurement,setting,value
ACACAA,binding signal,[1],"1.14 fold enrichment (6-mer frequency, TF over GST control)"
same,binding signal,[2],"1.17 fold enrichment (6-mer frequency, TF over GST control)"
same,binding signal,[3],"1.12 fold enrichment (6-mer frequency, TF over GST control)"
same,binding signal,[4],"1.17 fold enrichment (6-mer frequency, TF over GST control)"
same,binding signal,[5],"1.23 fold enrichment (6-mer frequency, TF over GST control)"
same,binding signal,[6],"1.21 fold enrichment (6-mer frequency, TF over GST control)"
same,binding signal,[7],"1.17 fold enrichment (6-mer frequency, TF over GST control)"
same,binding signal,[8],"1.21 fold enrichment (6-mer frequency, TF over GST control)"
same,binding signal,[9],"1.19 fold enrichment (6-mer frequency, TF over GST control)"
same,binding signal,[10],"1.17 fold enrichment (6-mer frequency, TF over GST control)"
same,binding signal,[11],"1.19 fold enrichment (6-mer frequency, TF over GST control)"
same,binding signal,[12],"1.22 fold enrichment (6-mer frequency, TF over GST control)"
same,binding signal,[13],"1.17 fold enrichment (6-mer frequency, TF over GST control)"
same,binding signal,[14],"1.05 fold enrichment (6-mer frequency, TF over GST control)"
same,binding signal,[15],"1.1 fold enrichment (6-mer frequency, TF over GST control)"
same,binding signal,[16],"1.11 fold enrichment (6-mer frequency, TF over GST control)"
same,binding signal,[17],"1.14 fold enrichment (6-mer frequency, TF over GST control)"
